# “And” between values parts separate entries of the source, which are not always exact repeats. Equal values may be shown once. Some compounds were tested as several samples or in several runs, with calls that do not always agree. The source made the active and inactive calls. How the source made its calls: active means hit-call score of the fitted dose curve at least 0.9, where 1 is the maximum; inactive means score below 0.9.
# How the values were obtained:
# [1] = read-out: Matrix Metallopeptidase 1 (MMP1), MMP1 (gene 4312); experiment: BSK_BF4T_MMP1: BioMAP Diversity Plus: BF4T Assay for Matrix Metallopeptidase 1 (MMP1) Biomarker Activity (AID 2284270); conditions: primary human bronchial epithelial cells with fibroblasts
# Summary of the method: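 MMP-1 quantified by ELISA in primary human bronchial epithelial/dermal fibroblast co-cultures, 24 hours post-dosing, with DMSO as baseline; parallel sulforhodamine B staining (560 nm) tracks overt cytotoxicity.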
# [2] = read-out: Matrix Metallopeptidase 3 (MMP3), MMP3 (gene 4314); experiment: BSK_BF4T_MMP3: BioMAP Diversity Plus: BF4T Assay for Matrix Metallopeptidase 3 (MMP3) Biomarker Activity (AID 2284271); conditions: primary human bronchial epithelial cells with fibroblasts
# Experimental: BSK_BF4T is a cell-based, multiplexed-readout assay that uses bronchial epithelial cells and dermal fibroblasts, a human vascular primary cell, with measurements taken at 24 hours after chemical dosing in a microplate: 96-well plate.BSK_BF4T_MMP3 is an assay component measured in the BSK_BF4T assay. It measures MMP-3 antibody related to regulation of gene expression using ELISA technology.Data from the assay component BSK_BF4T_MMP3 was analyzed at the endpoint, BSK_BF4T_MMP3, in the positive analysis fitting direction relative to DMSO as the negative control and baseline of activity. Using a type of binding reporter, gain or loss-of-signal activity can be used to understand protein changes. To generalize the intended target to other relatable targets, this assay endpoint is annotated to the 'protease' intended target family, where the subfamily is 'matrix metalloproteinase'.
# (§1) The levels of cell surface (or secreted, indicated by the prefix "s") biomarker endpoints were measured by ELISA. Overt cytotoxicity to cells in confluent adherent cultures (all systems other than the BT system) was assessed by measuring total protein levels using sulforhodamine B (SRB) staining in parallel cultures at the time of biomarker measurements, indicated as SRB endpoints. For proliferation assays for adherent cell types, individual cell types are cultured at sub-confluence and relative cell numbers quantified by SRB staining at time points optimized for each system (48 h: 3C and CASM3C systems; 72 h: BT and HDF3CGF systems; 96 h: SAg system). SRB was performed by staining cells with 0.1% SRB after fixation with 10% TCA and reading wells at 560 nm.Viability and proliferation of PBMC (T cells) was quantified by Alamar Blue reduction for the SAg and BT systems. For PBMC viability (referred to as PBMC Cytotoxicity within the assay endpoint names), cells were plated (75,000/well in a 96-well plate) and then chemical samples added for 1 h before addition of activators, SEB and TSST-1 (20 ng/mL final concentration each). Cells were incubated for 90 h. Then, Alamar Blue (20 uL/well) (Invitrogen, Cat DAL1100) was added for 6 h, and the plates were read with a fluorescence microplate reader at 546/580 nm (excitation/emission). For PBMC proliferation, cells were plated and activated as above but incubated for only 16 h prior to addition of Alamar Blue. Plates were read after 6 h.
# [3] = read-out: Tissue plasminogen activator (tPA), PLAT (gene 5327); experiment: BSK_BF4T_tPA: BioMAP Diversity Plus: BF4T Assay for Tissue plasminogen activator (tPA) Biomarker Activity (AID 2284272); conditions: primary human bronchial epithelial cells with fibroblasts
# Summary of the method: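 tPA level quantified by ELISA at 24 h post-treatment in bronchial epithelial/dermal fibroblast co-cultures, gain of signal scored against DMSO baseline. Parallel cultures stained with 0.1% SRB (560 nm) to flag overt cytotoxicity.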
# [4] = read-out: Plasminogen Activator Inhibitor-1 (PAI1), SERPINE1 (gene 5054); experiment: BSK_BF4T_PAI1: BioMAP Diversity Plus: BF4T Assay for Plasminogen Activator Inhibitor-1 (PAI1) Biomarker Activity (AID 2284273); conditions: primary human bronchial epithelial cells with fibroblasts
# Summary of the method: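 PAI-1 levels quantified by ELISA 24 h post-dosing in bronchial epithelial cell plus dermal fibroblast cultures. Signal gain referenced to DMSO baseline. Sulforhodamine B total-protein staining of parallel wells checked cytotoxicity.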
# [5] = BSK_BF4T_SRB: Viability Assessment in the BioMAP Diversity Plus: BF4T Assay (AID 2284274); conditions: primary human bronchial epithelial cells with fibroblasts;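 on AC50: measured 24 h after compound addition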
# Experimental: BSK_BF4T is a cell-based, multiplexed-readout assay that uses bronchial epithelial cells and dermal fibroblasts, a human vascular primary cell, with measurements taken at 24 hours after chemical dosing in a microplate: 96-well plate.BSK_BF4T_SRB is an assay component measured in the BSK_BF4T assay. It measures 0.1% sulforhodamine related to cell death using Sulforhodamine staining technology.Data from the assay component BSK_BF4T_SRB was analyzed at the endpoint, BSK_BF4T_SRB, in the positive analysis fitting direction relative to DMSO as the negative control and baseline of activity. Using a type of viability reporter, gain or loss-of-signal activity can be used to understand protein changes. To generalize the intended target to other relatable targets, this assay endpoint is annotated to the 'cell morphology' intended target family, where the subfamily is 'cell conformation'.
# as §1
# [6] = read-out: urokinase Plasminogen Activator (uPA), PLAU (gene 5328); experiment: BSK_BF4T_uPA: BioMAP Diversity Plus: BF4T Assay for urokinase Plasminogen Activator (uPA) Biomarker Activity (AID 2284275); conditions: primary human bronchial epithelial cells with fibroblasts
# Summary of the method: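 uPA levels measured by ELISA at 24 hours in BF4T cultures (bronchial epithelial cells plus dermal fibroblasts) and compared with DMSO; cytotoxicity tracked in parallel cultures by sulforhodamine B staining.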
# [7] = read-out: Matrix Metallopeptidase 9 (MMP9), MMP9 (gene 4318); experiment: BSK_BF4T_MMP9: BioMAP Diversity Plus: BF4T Assay for Matrix Metallopeptidase 9 (MMP9) Biomarker Activity (AID 2284276); conditions: primary human bronchial epithelial cells with fibroblasts
# Summary of the method: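 MMP-9 levels were measured by ELISA after 24 h exposure of bronchial epithelial cell/dermal fibroblast co-cultures, with DMSO as baseline. Parallel cultures were stained with 0.1% SRB after TCA fixation, read at 560 nm, to flag overt cytotoxicity.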
# [8] = read-out: Interleukin-8 (IL8), CXCL8 (gene 3576); experiment: BSK_IMphg_IL8: BioMAP Diversity Plus: IMphg Assay for Interleukin-8 (IL8) Biomarker Activity (AID 2284277); conditions: primary human endothelial cells with macrophages
# Experimental: BSK_IMphg is a cell-based, multiplexed-readout assay that uses venular endothelial cells and macrophages, a human vascular primary cell, with measurements taken at 24 hours after chemical dosing in a microplate: 96-well plate.BSK_IMphg_IL8 is an assay component measured in the BSK_IMphg assay. It measures IL-8 antibody related to regulation of gene expression using ELISA technology.Data from the assay component BSK_IMphg_IL8 was analyzed at the endpoint, BSK_IMphg_IL8, in the positive analysis fitting direction relative to DMSO as the negative control and baseline of activity. Using a type of binding reporter, gain or loss-of-signal activity can be used to understand protein changes. To generalize the intended target to other relatable targets, this assay endpoint is annotated to the 'cytokine' intended target family, where the subfamily is 'interleukins'.
# as §1
# [9] = read-out: Intercellular Adhesion Molecule 1 (ICAM1), ICAM1 (gene 3383); experiment: BSK_BE3C_ICAM1: BioMAP Diversity Plus: BE3C Assay for Intercellular Adhesion Molecule 1 (ICAM1) Biomarker Activity (AID 2284278); conditions: primary human bronchial epithelial cells
# Experimental: BSK_BE3C is a cell-based, multiplexed-readout assay that uses bronchial epithelial cell, a human lung primary cell, with measurements taken at 24 hours after chemical dosing in a 96-well plate.BSK_BE3C_ICAM1 is an assay component measured in the BSK_BE3C assay. It measures ICAM-1 antibody related to regulation of gene expression using ELISA technology.Data from the assay component BSK_BE3C_ICAM1 was analyzed at the endpoint, BSK_BE3C_ICAM1, in the positive analysis fitting direction relative to DMSO as the negative control and baseline of activity. Using a type of binding reporter, gain or loss-of-signal activity can be used to understand protein changes. To generalize the intended target to other relatable targets, this assay endpoint is annotated to the 'cell adhesion molecules' intended target family, where the subfamily is 'Immunoglobulin CAM'.
# as §1
# [10] = read-out: Interferon-inducible T-cell alpha chemoattractant (ITAC), CXCL11 (gene 6373); experiment: BSK_BE3C_ITAC: BioMAP Diversity Plus: BE3C Assay for Interferon-inducible T-cell alpha chemoattractant (ITAC) Biomarker Activity (AID 2284279); conditions: primary human bronchial epithelial cells
# Summary of the method: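 ELISA for I-TAC in primary human bronchial epithelial cultures 24 h post-treatment, fitted relative to DMSO baseline in positive direction. Cytotoxicity checked in parallel cultures by sulforhodamine B protein staining.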
structure (smiles),measurement,setting,value
O=S(=O)(O)C(F)(F)C(F)(F)C(F)(F)C(F)(F)F,outcome,[1],inactive
same,outcome,[2],inactive
same,outcome,[3],inactive
same,outcome,[4],inactive
same,outcome,[5],inactive
same,outcome,[6],inactive
same,outcome,[7],inactive
same,AC50,[8],30 µM (active) and 33.4 µM (active)
same,outcome,[9],inactive
same,outcome,[10],inactive
COc1ccc(O)c(C(C)(C)C)c1,outcome,[9],inactive
same,outcome,[10],inactive
O=S(=O)(O)C(F)(F)C(F)(F)C(F)(F)C(F)(F)C(F)(F)C(F)(F)F,outcome,[1],inactive
same,outcome,[2],inactive
same,outcome,[3],inactive
same,outcome,[4],inactive
same,outcome,[5],inactive
same,outcome,[6],inactive
same,outcome,[7],inactive
same,AC50,[8],22.9 µM (active)
same,outcome,[8],inactive
same,outcome,[9],inactive
same,outcome,[10],inactive
O=C(O)C(F)(F)C(F)(F)C(F)(F)C(F)(F)C(F)(F)C(F)(F)C(F)(F)C(F)(F)C(F)(F)F,AC50,[1],14.1 µM (active) and 11 µM (active)
same,AC50,[2],18.5 µM (active) and 21.3 µM (active)
same,AC50,[3],34.6 µM (active) and 17.3 µM (active)
same,AC50,[4],22.9 µM (active) and 24.8 µM (active)
same,AC50,[5],17.7 µM (active) and 19.3 µM (active)
same,AC50,[6],14.6 µM (active) and 18 µM (active)
same,AC50,[7],20 µM (active) and 20.5 µM (active)
same,outcome,[8],inactive
same,AC50,[9],16.9 µM (active) and 14.6 µM (active)
same,AC50,[10],12.8 µM (active) and 13.7 µM (active)

# From PubChem BioAssay (EPA / NIEHS)
